nsP2pro inh – blocks chikungunya virus nsP2 protease peptide cleavage; Q8JUX6; FRET peptide cleavage, nsP2pro, fluorescence 1 h; Potency, µM (highest dose often 24.9 µM), without a hit: top-dose activity change, negative = inhibition, hits mostly inhibitors; actives 1.1% (n = 31,000); note: nearly all actives have a fitted effect of over 60% in size
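FRET cleavage of 2.5 uM peptide 2 by 150 nM CHIKV protease domain at pH 8.0 (Tris, Tween 20). Compounds at 7 concentrations (up to 25 uM) preincubated 15 min. Fluorescence read after 1 h at room temperature.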
nsP2 cell sec – secondary cell-based test for CHIKV nsP2 protease inhibitors. actives 10% (n = 450). Potency, µM (highest dose often 51.1 µM), for inactives: at the highest dose activity change, negative = inhibition, most hits filed as inhibitors. shares compounds with nsP2pro inh. AID 1964100. cell-based CHIKV nsP2 protease reporter assay; note: nearly all actives have a fitted effect of over 70% in size
CHIKV NSP2 FL – full-length CHIKV NSP2 protease inhibition, selectivity; shares compounds with nsP2pro inh; Full-length CHIKV NSP2 protease enzymatic counterscreen; Potency, µM (titrated, usually from 50.7 µM), for the others: top-dose activity change, negative = inhibition, hits mostly inhibitors; actives 39% (n = 410); note: nearly all actives have a fitted effect of over 65% in size
Furin counter – selectivity counter-screen for CHIKV nsP2 protease inhibitors: human furin; shares compounds with nsP2pro inh; actives 6% (n = 410); Recombinant human furin enzymatic counterscreen, fluorogenic substrate; Potency, µM (highest dose often 50.6 µM), for the others: at the highest dose activity change, negative = inhibition, actives largely listed as inhibitors
Target sequence (P09958 whole entry, looked up): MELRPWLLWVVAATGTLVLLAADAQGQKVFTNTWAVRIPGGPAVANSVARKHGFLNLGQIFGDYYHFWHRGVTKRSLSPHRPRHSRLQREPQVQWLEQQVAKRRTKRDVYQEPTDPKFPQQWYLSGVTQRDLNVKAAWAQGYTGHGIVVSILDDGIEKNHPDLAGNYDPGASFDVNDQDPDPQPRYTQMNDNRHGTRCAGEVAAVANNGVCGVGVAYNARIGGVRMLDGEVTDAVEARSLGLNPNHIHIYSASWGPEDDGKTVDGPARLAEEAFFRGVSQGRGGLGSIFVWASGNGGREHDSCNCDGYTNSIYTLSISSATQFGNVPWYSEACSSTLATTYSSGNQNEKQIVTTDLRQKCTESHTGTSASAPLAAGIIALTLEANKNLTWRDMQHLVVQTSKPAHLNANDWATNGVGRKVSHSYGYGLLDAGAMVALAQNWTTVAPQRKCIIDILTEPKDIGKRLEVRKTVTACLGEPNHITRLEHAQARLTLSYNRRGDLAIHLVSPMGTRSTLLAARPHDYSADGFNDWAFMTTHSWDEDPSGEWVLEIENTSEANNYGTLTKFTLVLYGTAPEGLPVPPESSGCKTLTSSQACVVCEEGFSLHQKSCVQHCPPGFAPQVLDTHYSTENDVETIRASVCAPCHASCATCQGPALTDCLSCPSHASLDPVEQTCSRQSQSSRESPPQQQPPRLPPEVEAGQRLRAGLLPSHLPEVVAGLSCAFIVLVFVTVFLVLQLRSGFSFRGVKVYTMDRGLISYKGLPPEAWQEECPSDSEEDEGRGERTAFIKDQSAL
NS23 peptide cs – blocks CHIKV nsP2 protease cleavage of endogenous NS2/3 peptide; shares compounds with nsP2pro inh; Purified CHIKV nsP2 protease, endogenous NS2/3 peptide cleavage; Potency, µM (doses to about 51 µM), without a hit: at the top dose activity change, negative = inhibition, usual class: inhibitors; actives 34% (n = 410); note: nearly all actives have a fitted effect of over 55% in size
Papain counter – inhibits papain in a CHIKV nsP2 protease selectivity counterscreen. Potency, µM (series often up to 51 µM), inactives show at the top dose activity change, negative = inhibition, most hits filed as inhibitors. purified papain protease activity, enzymatic inhibition. actives 5% (n = 410). shares compounds with nsP2pro inh
nsP2pro confirm – CHIKV nsP2 protease inhibition, confirmatory qHTS; AID 1964105; Potency, µM (highest dose often 25.5 µM), for inactives: at the top dose activity change, negative = inhibition, actives largely listed as inhibitors; shares compounds with nsP2pro inh; CHIKV nsP2 protease enzymatic activity, qHTS; actives 43% (n = 410); note: nearly all actives have a fitted effect of over 75% in size
HCV NS3 4A cs – inhibits HCV NS3/4A protease in an nsP2pro selectivity counterscreen; shares compounds with nsP2pro inh; AID 1964106; Potency, µM (titrated, usually from 50.9 µM), most hits filed as inhibitors; HCV NS3/4A protease biochemical counterscreen; actives 20% (n = 410); note: nearly all actives have a fitted effect of over 55% in size
* hit, by the source's call; i = inactive; ? = inconclusive; ! = not active in a repeat; [ ] = dose if it differs, or a comment. The entries come from a sample that favours hits as a whole. Calls come from the whole dose curve. % is set by controls: 0 for no effect and ±100 for the full control effect; potency is the fitted concentration of half-maximal effect.

SMILES	nsP2pro inh	others
COc1ccc(-c2ccc3nc(-c4cc(C)ccc4F)oc3c2)c(OC)c1OC	2.0%
CCc1cn(C[C@H](NC(=O)COC)C(=O)O)c(=O)[nH]c1=O	-1.2%[39.2 µM]
CC1(C)SCCN(S(=O)(=O)c2ccc(Oc3ccncc3)cc2)[C@H]1C(=O)NO	0.2%
CC1CCC2(NC1)OC1CC3C4CC=C5CC(O[C@@H]6O[C@H](CO)[C@@H](O[C@@H]7O[C@@H](C)[C@H](O)[C@@H](O)[C@H]7O)[C@H](O)[C@H]6O[C@@H]6O[C@@H](C)[C@H](O)[C@@H](O)[C@H]6O)CCC5(C)C4CCC3(C)C1C2C (stereo partly specified)	-8.4%[5.1 µM]
CCn1c(CO)nnc1C1CC(NC(=O)c2oc3cc(OC)ccc3c2C)C1 (stereo unspecified)	i
CC(=O)N1CCC(N2CCOC[C@H]2c2ncc(-c3ccncc3)[nH]2)CC1	i
CCNC1(C(N)=O)CCN(c2ncnc3c2nc(-c2ccccc2Cl)n3-c2ccc(Cl)cc2)CC1	15.1%
CCN(CC)C(=S)SSC(=S)N(CC)CC	2.48µM*!	nsP2 cell sec=12.6µM*;CHIKV NSP2 FL=14.6µM*;Furin counter=-9.0%;NS23 peptide cs=9.19µM*;Papain counter=?;nsP2pro confirm=1.79µM*;HCV NS3 4A cs=?
Cc1cccc(N2CCN(C(c3ccccc3)c3nnc(-c4ccccc4F)o3)CC2)c1C (stereo unspecified)	-3.1%
COCCN1CCCCCC(O)c2cc(C(=O)NCc3ccc(F)cc3)ccc21 (stereo unspecified)	i
Cc1ccnc(NC(=S)N2CCCC(Nc3cccc(C(F)(F)F)c3)C2)c1 (stereo unspecified)	-8.9%
COCCNC(=O)Nc1ccc2nc(-c3cccs3)c(-c3cccs3)nc2c1	?	nsP2 cell sec=-3.8%;CHIKV NSP2 FL=33.8%;Furin counter=-9.9%;NS23 peptide cs=-9.6%;Papain counter=49.2%;nsP2pro confirm=8.5%;HCV NS3 4A cs=i
COc1cc(C(=O)O)ccc1NC(=O)[C@@H]1N[C@@H](CC(C)(C)C)[C@](C#N)(c2ccc(Cl)cc2F)[C@H]1c1cccc(Cl)c1F	-19.9%
CC(=O)OC[C@]12[C@@H](OC(=O)c3ccoc3)C[C@@H]3[C@@H](OC(C)=O)[C@]1(OC3(C)C)[C@@](C)(O)C[C@H](OC(=O)c1ccoc1)[C@@H]2OC(=O)c1ccoc1	-11.6%[10 µM]
CCOC(=O)c1ccc(NC2CCCCC2)c(N)c1	-2.0%
COC(=O)N1CCCCC12Cc1ccccc1NC2=O (stereo unspecified)	-3.6%[39.2 µM]
COc1ccc(C)c2sc(N(Cc3cccnc3)C(=O)COc3ccccc3)nc12	-11.2%
COc1ccccc1C(=O)N1Cc2c(C(=O)NC3CC3)nn(C)c2C1	-1.7%
CS(=O)(=O)c1ccccc1N1CCN(c2nc3c(c(=O)[nH]2)CSCC3)CC1	-20.6%
O=C1CCCCC(CNC(=O)c2cn[nH]c2-c2ccccc2)N1 (stereo unspecified)	i
COc1ccc(CNC(=O)Nc2ncc([N+](=O)[O-])s2)cc1	29.8%
COC(=O)[C@@H](O)[C@H]1[C@@]2(C)CC3(O)[C@@H](C(=O)[C@H]2O)[C@]24O[C@]25CC(=O)O[C@@H](c2ccoc2)[C@]5(C)CCC4[C@]13C (stereo partly specified)	17.2%[10 µM]
CCOc1ccc(CCNC(=O)c2cc3ccncc3n2Cc2cccc(C)n2)cc1OCC	i
CC(C)(NC(=O)Nc1ccccc1Cl)C(=O)N1CCC(C(=O)O)CC1	-4.0%
Cc1ccc([S+](=O)([O-])N2CCCCC23Cc2ccccc2NC3=O)cc1 (stereo unspecified)	i
SMILES	nsP2pro inh	others
CC(C)CCN1CC2ON=C(C(=O)O)C2C1 (stereo unspecified)	-2.7%[39.2 µM]
O=C(Cc1cccc(C(F)(F)F)c1)N[C@H]1CCOC[C@H]1C1CCOCC1	-9.2%
Cc1ccc([N+](=O)[O-])[c]2c1[O][Hg]2	1.57µM*	nsP2 cell sec=1.41µM*;CHIKV NSP2 FL=?;Furin counter=1.3µM*;NS23 peptide cs=5.8µM*;Papain counter=-16.8%;nsP2pro confirm=0.711µM*;HCV NS3 4A cs=0.259µM*
COc1ccc(S(=O)(=O)N2C[C@@H]3C[C@H](C2)c2ccc(NS(=O)(=O)c4cccc(F)c4)c(=O)n2C3)cc1	24.0%
COc1ccc(C2CCC(=O)N2Cc2ccc(F)cc2)cc1 (stereo unspecified)	i
O=C(NCc1ccc(F)cc1)c1ccc2nnc(-c3cc[nH]c3)n2c1	-1.0%[39.2 µM]
CC(C)(C)c1ccc(S(=O)(=O)Nc2ccc(-n3ccnc3)cc2)cc1	280.7%
COc1ccccc1CNc1nc2c(S(=O)(=O)c3ccc(C)c(C)c3)nnn2c2ccc(Cl)cc12	-11.2%
C/C=C(\C)C(=O)OC[C@H]1O[C@@H](O[C@H]2[C@@H](O[C@H]3O[C@H](COC(=O)/C(C)=C/C)[C@@H](O)[C@H](O)[C@H]3O[C@@H]3O[C@H](CO)[C@@H](O)[C@H](OC(=O)/C(C)=C/C)[C@H]3O)O[C@H](COC(=O)/C(C)=C/C)[C@@H](O)[C@@H]2O)[C@H](O)[C@@H](O)[C@@H]1O	9.5%[5.1 µM]
Cc1ccc(-c2ccc(=O)n(CC(=O)NCCCN(C)C)n2)cc1	-1.0%
COc1cccc(NCc2ccc(O)c3ncccc23)n1	i
O=C1c2cccc(O)c2C(=O)c2c(O)cc(CO)cc21	?	nsP2 cell sec=-8.8%;CHIKV NSP2 FL=-0.6%;Furin counter=-5.9%;NS23 peptide cs=-12.7%;Papain counter=-13.4%;nsP2pro confirm=9.9%;HCV NS3 4A cs=i
O=C1Nc2ccccc2CN(CC2CC2)C12CCNC2 (stereo unspecified)	-7.4%[39.2 µM]
Cc1ccc(NC(=O)N2C[C@@H]3C[C@H](C2)c2c(-c4cccs4)ccc(=O)n2C3)cc1	-2.5%[39.2 µM]
Cc1nn(-c2ccc(C(F)(F)F)cc2)c(C)c1[C@@H]1C=C[C@@H](NC(=O)NC(C)C)C1	1.41µM*	nsP2 cell sec=2.11µM*;CHIKV NSP2 FL=-4.3%;Furin counter=14.9µM*;NS23 peptide cs=18.8µM*;Papain counter=-1.0%;nsP2pro confirm=2.59µM*;HCV NS3 4A cs=11.9µM*
CC1=NN(c2ccccc2)C(=O)C1	0.0351µM*!	nsP2 cell sec=-9.6%;CHIKV NSP2 FL=-1.7%;Furin counter=-8.5%;NS23 peptide cs=-4.1%;Papain counter=-2.7%;nsP2pro confirm=-3.8%;HCV NS3 4A cs=i
CNCCN1CCC(c2cc(CN(C)C(=O)c3cccc(Oc4ccccc4)c3)ccn2)CC1	48.7%[10 µM]
Cc1ccc(NC(=O)CSc2nc(-c3cccs3)nc3cc(=O)[nH]n23)cc1C	-6.9%
COCC(=O)NC[C@H]1CCN(Cc2ccc(C)s2)C[C@H]1N(C)C	i
